Data on six compounds can be found in ChEMBL document CHEMBL1961873, “Compounds: GSK PKIS; Assays: Nanosyn kinase panel” (2012).

SMILES strings stand for the structures.

Assay [1] has as its target Leukocyte tyrosine kinase receptor (Homo sapiens) (UniProt P29376). Particulars: at 1 µM.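 Further: each value is the mean inhibition of LTK.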
In assay [2] the target is Tyrosine-protein kinase Lyn (Homo sapiens) (UniProt P07948). Particulars: at 0.1 µM.
The target is the same in assay [3]. Particulars: at 1 µM.
The target is the same in assay [4]. To be noted: at 0.1 µM. The source holds these as a separate data set.
The target is the same in assay [5]. To be noted: at 1 µM. The source holds these as a separate data set.
Assay [6] concerns the target T1, Tyrosine-protein kinase Mer (Homo sapiens) (UniProt Q12866).
T1 sequence (whole entry): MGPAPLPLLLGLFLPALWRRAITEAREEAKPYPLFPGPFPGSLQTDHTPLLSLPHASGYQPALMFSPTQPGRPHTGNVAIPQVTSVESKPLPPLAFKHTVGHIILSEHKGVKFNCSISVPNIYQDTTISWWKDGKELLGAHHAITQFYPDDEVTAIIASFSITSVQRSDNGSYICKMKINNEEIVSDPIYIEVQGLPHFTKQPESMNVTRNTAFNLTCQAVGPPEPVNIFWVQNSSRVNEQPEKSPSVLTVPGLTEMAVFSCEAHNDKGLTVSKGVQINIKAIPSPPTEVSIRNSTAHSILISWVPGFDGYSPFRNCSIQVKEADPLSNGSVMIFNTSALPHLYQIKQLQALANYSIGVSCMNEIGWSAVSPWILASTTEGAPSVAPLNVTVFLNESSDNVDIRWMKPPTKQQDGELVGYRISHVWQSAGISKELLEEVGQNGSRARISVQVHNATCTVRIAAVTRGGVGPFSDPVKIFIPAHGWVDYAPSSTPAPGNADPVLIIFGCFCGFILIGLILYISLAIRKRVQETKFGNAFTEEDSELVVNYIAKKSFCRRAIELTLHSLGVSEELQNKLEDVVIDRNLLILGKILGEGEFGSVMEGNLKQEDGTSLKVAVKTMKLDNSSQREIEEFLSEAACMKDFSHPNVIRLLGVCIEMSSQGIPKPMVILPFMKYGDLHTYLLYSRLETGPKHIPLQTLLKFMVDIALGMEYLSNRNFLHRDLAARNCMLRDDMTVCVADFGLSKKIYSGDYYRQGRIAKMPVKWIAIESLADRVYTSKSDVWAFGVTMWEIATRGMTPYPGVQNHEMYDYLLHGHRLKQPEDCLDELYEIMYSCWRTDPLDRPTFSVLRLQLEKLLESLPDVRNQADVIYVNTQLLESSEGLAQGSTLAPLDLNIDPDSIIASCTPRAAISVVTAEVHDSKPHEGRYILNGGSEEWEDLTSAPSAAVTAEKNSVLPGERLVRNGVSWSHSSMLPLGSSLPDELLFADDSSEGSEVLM
To be noted: at 0.1 µM.

Assay [7] concerns the target T1, Tyrosine-protein kinase Mer (Homo sapiens). To be noted: at 1 µM.
Assay [8] deals with Hepatocyte growth factor receptor (Homo sapiens) (UniProt P08581). To be noted: at 0.1 µM.
Chain of Hepatocyte growth factor receptor (Homo sapiens) (P08581 whole entry): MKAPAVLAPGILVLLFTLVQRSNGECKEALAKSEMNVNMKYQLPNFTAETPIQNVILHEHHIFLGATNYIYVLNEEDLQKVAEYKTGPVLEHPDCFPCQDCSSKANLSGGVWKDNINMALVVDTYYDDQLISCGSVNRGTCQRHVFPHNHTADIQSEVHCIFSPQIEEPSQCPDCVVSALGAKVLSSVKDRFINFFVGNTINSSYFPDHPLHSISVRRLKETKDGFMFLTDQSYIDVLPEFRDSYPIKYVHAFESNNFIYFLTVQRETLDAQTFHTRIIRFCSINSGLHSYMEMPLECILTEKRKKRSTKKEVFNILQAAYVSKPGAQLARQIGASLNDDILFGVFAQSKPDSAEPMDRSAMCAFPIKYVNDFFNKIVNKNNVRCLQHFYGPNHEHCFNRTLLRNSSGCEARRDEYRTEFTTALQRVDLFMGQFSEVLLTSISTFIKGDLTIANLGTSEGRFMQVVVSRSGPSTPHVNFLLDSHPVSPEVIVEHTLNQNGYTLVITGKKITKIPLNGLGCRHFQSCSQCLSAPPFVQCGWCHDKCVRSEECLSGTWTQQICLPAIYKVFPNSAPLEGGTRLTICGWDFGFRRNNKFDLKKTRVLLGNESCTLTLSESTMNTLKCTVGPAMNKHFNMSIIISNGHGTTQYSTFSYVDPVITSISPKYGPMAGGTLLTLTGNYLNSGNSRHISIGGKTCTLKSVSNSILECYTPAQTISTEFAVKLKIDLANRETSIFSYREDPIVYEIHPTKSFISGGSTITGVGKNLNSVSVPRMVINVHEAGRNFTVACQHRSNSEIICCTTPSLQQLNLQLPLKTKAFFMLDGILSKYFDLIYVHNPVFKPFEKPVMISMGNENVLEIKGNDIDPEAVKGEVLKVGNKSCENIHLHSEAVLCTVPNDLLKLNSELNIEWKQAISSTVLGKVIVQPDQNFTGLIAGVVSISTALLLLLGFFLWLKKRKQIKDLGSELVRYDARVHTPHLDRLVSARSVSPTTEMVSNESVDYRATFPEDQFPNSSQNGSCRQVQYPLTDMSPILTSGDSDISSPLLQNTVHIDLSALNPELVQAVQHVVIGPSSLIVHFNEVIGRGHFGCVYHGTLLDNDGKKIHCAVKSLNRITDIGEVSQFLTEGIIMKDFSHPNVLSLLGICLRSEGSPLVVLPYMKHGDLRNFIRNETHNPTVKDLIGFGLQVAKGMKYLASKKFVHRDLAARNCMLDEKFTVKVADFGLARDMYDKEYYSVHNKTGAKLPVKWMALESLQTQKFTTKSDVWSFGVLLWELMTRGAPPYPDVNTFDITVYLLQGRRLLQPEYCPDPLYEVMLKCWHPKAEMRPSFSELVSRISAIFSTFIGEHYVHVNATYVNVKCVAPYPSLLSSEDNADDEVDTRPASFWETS
Assay [9] has the same target. Particulars: at 1 µM.
For assay [10], the target named is T2, Muscle, skeletal receptor tyrosine-protein kinase (Homo sapiens) (UniProt O15146).
T2 sequence (whole entry): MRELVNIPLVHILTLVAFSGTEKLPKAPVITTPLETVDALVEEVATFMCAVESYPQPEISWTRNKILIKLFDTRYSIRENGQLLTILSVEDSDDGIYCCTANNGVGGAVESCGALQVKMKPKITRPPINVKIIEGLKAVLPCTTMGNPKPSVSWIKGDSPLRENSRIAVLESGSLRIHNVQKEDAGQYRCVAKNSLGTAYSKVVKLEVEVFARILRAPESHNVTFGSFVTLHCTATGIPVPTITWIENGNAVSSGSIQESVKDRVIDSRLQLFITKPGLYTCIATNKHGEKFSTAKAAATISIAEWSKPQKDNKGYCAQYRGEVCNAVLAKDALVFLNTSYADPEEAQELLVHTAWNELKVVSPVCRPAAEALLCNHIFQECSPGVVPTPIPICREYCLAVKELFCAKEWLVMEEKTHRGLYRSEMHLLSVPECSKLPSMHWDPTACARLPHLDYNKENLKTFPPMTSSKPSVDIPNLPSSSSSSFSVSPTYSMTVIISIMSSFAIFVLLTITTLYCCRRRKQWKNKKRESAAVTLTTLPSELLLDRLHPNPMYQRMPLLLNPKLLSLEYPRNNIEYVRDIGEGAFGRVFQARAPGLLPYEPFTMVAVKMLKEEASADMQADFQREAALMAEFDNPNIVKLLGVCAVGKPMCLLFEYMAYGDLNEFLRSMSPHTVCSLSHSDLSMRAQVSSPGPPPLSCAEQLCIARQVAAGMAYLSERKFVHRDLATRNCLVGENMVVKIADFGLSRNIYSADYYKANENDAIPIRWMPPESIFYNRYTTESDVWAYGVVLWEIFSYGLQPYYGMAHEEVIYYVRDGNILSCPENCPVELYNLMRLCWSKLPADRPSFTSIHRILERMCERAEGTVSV
To be noted: at 0.1 µM.

Assay [11] deals with T2, Muscle, skeletal receptor tyrosine-protein kinase (Homo sapiens). To be noted: at 1 µM.
For assay [12], the target named is Platelet-derived growth factor receptor alpha (Homo sapiens) (UniProt P16234). Particulars: at 0.1 µM.
Chain of Platelet-derived growth factor receptor alpha (Homo sapiens) (P16234 whole entry): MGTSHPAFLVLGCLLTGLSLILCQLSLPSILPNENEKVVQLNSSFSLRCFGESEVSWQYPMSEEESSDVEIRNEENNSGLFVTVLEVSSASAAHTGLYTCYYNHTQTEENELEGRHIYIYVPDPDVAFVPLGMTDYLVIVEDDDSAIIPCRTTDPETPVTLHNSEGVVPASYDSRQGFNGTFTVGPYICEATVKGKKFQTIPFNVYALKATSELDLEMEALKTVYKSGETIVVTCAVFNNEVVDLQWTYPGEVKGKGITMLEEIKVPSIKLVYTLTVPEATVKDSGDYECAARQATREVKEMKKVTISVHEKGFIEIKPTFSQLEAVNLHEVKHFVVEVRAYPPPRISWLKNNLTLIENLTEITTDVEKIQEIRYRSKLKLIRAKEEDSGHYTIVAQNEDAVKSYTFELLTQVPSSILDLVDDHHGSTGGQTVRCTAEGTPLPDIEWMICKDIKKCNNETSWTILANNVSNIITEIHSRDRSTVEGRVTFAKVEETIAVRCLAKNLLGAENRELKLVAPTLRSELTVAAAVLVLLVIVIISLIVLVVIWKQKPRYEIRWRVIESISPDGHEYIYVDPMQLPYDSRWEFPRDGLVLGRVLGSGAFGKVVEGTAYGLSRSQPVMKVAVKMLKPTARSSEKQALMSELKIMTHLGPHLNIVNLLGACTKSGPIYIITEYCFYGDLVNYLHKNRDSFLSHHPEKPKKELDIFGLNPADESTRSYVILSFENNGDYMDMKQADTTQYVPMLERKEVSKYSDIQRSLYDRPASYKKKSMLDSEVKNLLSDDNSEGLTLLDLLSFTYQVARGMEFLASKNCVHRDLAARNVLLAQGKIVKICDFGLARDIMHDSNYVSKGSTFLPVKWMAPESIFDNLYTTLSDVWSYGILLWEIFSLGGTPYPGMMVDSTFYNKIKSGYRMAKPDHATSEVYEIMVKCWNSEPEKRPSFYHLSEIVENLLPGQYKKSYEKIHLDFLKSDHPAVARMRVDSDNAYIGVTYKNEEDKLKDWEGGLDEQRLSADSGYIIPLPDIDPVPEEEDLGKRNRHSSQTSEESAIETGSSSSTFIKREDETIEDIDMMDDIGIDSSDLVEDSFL
The target is the same in assay [13]. Particulars: at 1 µM.
The test system of assay [14] is Platelet-derived growth factor receptor alpha (Homo sapiens), P16234 [D842V]. To be noted: at 0.1 µM.
Assay [15] has the same test system. Particulars: at 1 µM.
Assay [16] relates to Platelet-derived growth factor receptor alpha (Homo sapiens), P16234 [T674I]. To be noted: at 0.1 µM.
Chain of Platelet-derived growth factor receptor alpha (Homo sapiens), P16234 [T674I] (P16234 whole entry T674I): as the sequence (P16234 whole entry) above, with T674I counted along it
The test system is the same in assay [17]. Particulars: at 1 µM.
Assay [18] relates to Platelet-derived growth factor receptor alpha (Homo sapiens), P16234 [V561D]. Particulars: at 0.1 µM.
For assay [19] the test system is unchanged. To be noted: at 1 µM.
Assay [20] has as its target Platelet-derived growth factor receptor beta (Homo sapiens) (UniProt P09619). Particulars: at 0.1 µM.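 Further: reported value is the mean percent inhibition of the kinase.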

Chain of Leukocyte tyrosine kinase receptor (Homo sapiens) (P29376 whole entry): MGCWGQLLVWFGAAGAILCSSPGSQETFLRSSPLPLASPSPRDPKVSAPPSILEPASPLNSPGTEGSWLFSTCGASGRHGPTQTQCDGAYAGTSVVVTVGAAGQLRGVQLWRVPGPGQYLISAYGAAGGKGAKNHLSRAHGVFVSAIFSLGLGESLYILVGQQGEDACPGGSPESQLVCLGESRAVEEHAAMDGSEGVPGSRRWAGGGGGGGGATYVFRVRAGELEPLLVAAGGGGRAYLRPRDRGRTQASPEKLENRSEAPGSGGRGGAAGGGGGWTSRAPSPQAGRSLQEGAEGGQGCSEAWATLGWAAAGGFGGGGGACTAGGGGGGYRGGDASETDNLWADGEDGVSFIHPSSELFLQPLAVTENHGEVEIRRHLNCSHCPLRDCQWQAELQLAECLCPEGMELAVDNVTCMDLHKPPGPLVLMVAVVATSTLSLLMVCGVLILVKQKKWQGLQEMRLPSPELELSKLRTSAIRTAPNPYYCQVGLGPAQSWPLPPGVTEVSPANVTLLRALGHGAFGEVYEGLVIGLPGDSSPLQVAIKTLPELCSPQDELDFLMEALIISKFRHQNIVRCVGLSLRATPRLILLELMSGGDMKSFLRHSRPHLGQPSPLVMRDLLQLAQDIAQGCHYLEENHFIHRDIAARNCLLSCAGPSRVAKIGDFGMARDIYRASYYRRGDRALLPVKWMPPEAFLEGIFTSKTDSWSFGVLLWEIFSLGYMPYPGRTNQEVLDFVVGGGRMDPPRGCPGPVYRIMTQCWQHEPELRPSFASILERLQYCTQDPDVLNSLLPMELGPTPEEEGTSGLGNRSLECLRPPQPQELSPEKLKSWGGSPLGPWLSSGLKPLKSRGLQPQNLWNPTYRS
Chain of Tyrosine-protein kinase Lyn (Homo sapiens) (P07948 2-512 limits assumed): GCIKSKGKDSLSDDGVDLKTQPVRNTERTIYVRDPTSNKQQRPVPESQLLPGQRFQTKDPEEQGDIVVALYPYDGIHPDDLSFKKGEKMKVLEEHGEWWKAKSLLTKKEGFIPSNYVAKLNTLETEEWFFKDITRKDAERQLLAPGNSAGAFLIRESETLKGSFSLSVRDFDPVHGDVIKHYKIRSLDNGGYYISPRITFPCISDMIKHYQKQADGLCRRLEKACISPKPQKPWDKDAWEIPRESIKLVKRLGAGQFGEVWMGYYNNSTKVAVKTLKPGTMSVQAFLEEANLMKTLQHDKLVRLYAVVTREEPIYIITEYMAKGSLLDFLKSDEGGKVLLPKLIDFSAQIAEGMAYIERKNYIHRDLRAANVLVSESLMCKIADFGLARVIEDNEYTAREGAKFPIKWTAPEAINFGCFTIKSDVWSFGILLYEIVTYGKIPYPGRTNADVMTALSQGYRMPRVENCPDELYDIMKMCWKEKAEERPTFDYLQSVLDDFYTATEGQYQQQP

A word on the inhibition: it is the relative decrease from the control value, in per cent. Read a low inhibition as a response near the control. `COc1cccc(-n2cnc3c(N/N=C/c4ccncc4)ncnc32)c1`: the inhibition in assay [1] came to 0.9%; in assay [2] it was 7.17%; in assay [3], 47.2%; in assay [4], 6.07%; in [5], 41.6%; in assay [6], 0.12%. Moreover, the inhibition in [7] is 4.47%; in assay [8] it was 0.87%; in [9], 6.87%; in assay [10], 2.4%; in assay [11] it was 17.1%; in [12], 17.9%. The inhibition in assay [13] was found to be 53.6%; in assay [14] it was 4.61%; in assay [15] it was 45.6%; in [16] it was 2.14%; in assay [17], 18.3%; in [18], 10.3%. In addition, the inhibition in assay [19] is 51%; in assay [20], 13.2%.

In the case of `COc1ccc2ncn(-c3cc(O[C@H](C)c4ccccc4Cl)c(C(N)=O)s3)c2c1`, the inhibition is 2.89% in assay [1]; 3.82% in [2]; 5.65% in [3]; 2.15% in assay [4]; 2.91% in assay [5]; 2.41% in assay [6]. Besides, the inhibition in assay [7] was found to be 4.42%; in [8], 4.37%; in assay [9], 4.23%; in assay [10], 2.62%; in assay [11], 15%; in [12], 10.4%. Further, the inhibition in assay [13] was 23.1%; in [14] it was 2.8%; in assay [15] it was 11.8%; in assay [16] it was 0.85%; in [17] it was 9.98%; in assay [18] it was 4.37%. Besides, the values for the inhibition in assay [19] and in assay [20] were 16.6% and 5.46%, respectively.

Turning to `COc1cc2ncn(-c3cc(OCCc4ccccc4)c(C(N)=O)s3)c2cc1OC`, the inhibition in assay [1] was determined as 1.98%; in [2] it was 1.83%; in [3], 9.45%; in assay [4], 0.79%; in assay [5] it was 7.19%; in assay [6], 2.54%. Besides, the inhibition in assay [7] worked out at 6.75%; in [8] it was 1.96%; in assay [9] it was 5.5%; in assay [10], 2.9%; in assay [11], 3.75%; in [12], 10.5%. For the same compound, the inhibition in assay [13] is 51.4%; in assay [14], 8.08%; in assay [15] it was 44.9%; in assay [16], 1.08%; in assay [17], 10.7%; in assay [18] it was 5.35%. Further, the inhibition in assay [19] amounted to 39.8%; in [20], 10.8%.

Consider `Fc1ccc(-c2ncn(C3CCNCC3)c2-c2ccnc(Oc3ccc(Oc4ccccc4)cc3)n2)cc1`, for which the inhibition was found to be 4.33% in assay [1]; 3.46% in assay [2]; 5.25% in [3]; 1.56% in assay [4]; 2.92% in assay [5]; 1.43% in assay [6]. The inhibition in assay [7] was determined as 10.6%; in assay [8] it was 9.38%; in assay [9], 0.02%; in [10], 2.43%; in [11], 8.37%; in assay [12], 3.69%. The inhibition in assay [13] worked out at 9.58%; in assay [14] it was 0.69%; in assay [15], 1.95%; in assay [16], 2.85%; in assay [17] it was 6.65%; in [18] it was 2.74%. Moreover, the results for the inhibition in assay [19] and in assay [20] were 3.75% and 2.57%, respectively.

Take `NC(=O)c1cc(-c2ccncc2)cc(-c2ccccc2)c1N`: the inhibition was found to be 6.16% in [1]; 11.7% in assay [2]; 48.8% in [3]; 10% in [4]; 43% in assay [5]; 1.28% in [6]. In addition, the inhibition in assay [7] was determined as 3.16%; in [8], 0.99%; in assay [9], 3.43%; in assay [10] it was 2.46%; in assay [11], 3.55%; in [12], 9.17%. The inhibition in [13] was determined as 36.2%; in assay [14], 3.01%; in [15], 11.3%; in [16], 5.87%; in assay [17], 11.6%; in [18], 5.79%. Further, the figures for the inhibition in assay [19] and in assay [20] were 37.8% and 9.7%, respectively.

Regarding `C/C(Nc1ccc(S(N)(=O)=O)cc1)=C1/C(=O)Nc2ccccc21`, the inhibition in assay [1] amounted to 9.41%; in assay [2] it was 1.53%; in assay [3] it was 8.14%; in assay [4], 0.71%; in assay [5] it was 6.94%; in assay [6] it was 0.6%. The inhibition in assay [7] was 9.21%; in assay [8] it was 3.68%; in [9], 9.39%; in [10], 3.8%; in assay [11], 30.9%; in assay [12] it was 13.8%. Also, the inhibition was determined as 53.2% in [13]; 4.56% in assay [14]; 33.6% in assay [15]; 34.4% in assay [16]; 95.7% in assay [17]; 25% in assay [18]. Moreover, the inhibition in assay [19] came out at 62%; in [20] it was 9.96%.
